Calls of active or inactive are those of the source. How the source made its calls: active means hit-call score of the fitted dose curve at least 0.9, where 1 is the maximum; inactive means score below 0.9.
Read-out: growth arrest and DNA damage 45 (GADD45A), GADD45A (gene 1647)
Test: LTEA_HepaRG_GADD45A: Life Technologies and Expression Analysis (LTEA) Assay for growth arrest and DNA damage 45 (GADD45A) using HepaRG (AID 2283458)
Details: mRNA level, 48 h; actives raise or lower the signal
Procedure: LTEA_HepaRG is a cell based, multiplexed-readout assay that uses HepaRG, a human liver cell line, with measurements taken at 48 hours after chemical dosing on a 96-well plate.LTEA_HepaRG_GADD45A is one of 102 assay component(s) measured in the LTEA HepaRG cell culture assay. It is a marker of Oxidative Stress.Data from the assay component LTEA_HepaRG_GADD45A was analyzed into 1 endpoint. This assay endpoint, LTEA_HepaRG_GADD45A, was analyzed with bidirectional fitting relative to DMSO as the negative control and baseline of activity. Using a type of inducible reporter, measures of mRNA induction for gain or loss-of-signal activity can be used to understand regulation of transcription factor activity. To generalize the intended target to other relatable targets, this assay endpoint is annotated to the cell cycle intended target family, where the subfamily is Oxidative Stress.
A total of 1060 chemcials from the ToxCast library were tested in eight-point concentration-response experiments. Cell culture and cytotoxicity assays were conducted at Thermo Fisher Scientific's Custom Services facility (Madison, WI). A single lot of human HepaRG cells (Thermo Fisher Scientific, Frederick, MD) was used for the cell culture experiments. 96-well format collagen type I coated plates of human HepaRG cells were prepared using established methods. Briefly, cryopreserved HepaRG cells were thawed, plated at a density of approximately 100,000 cells/well in HepaRG Thaw, Plate, and General Purpose media (HPRG770, Thermo Fisher Scientific), and incubated for 48 hours. 0.5% DMSO was selected as vehicle control to balance the requisite need of DMSO in HepaRG cultures to maintain differentiation (for example, baseline metabolism, proportions of hepatocytes vs. cholangiocytes), while enabling further hepatic receptor pathway activation (for example, PXR and CAR) in response to chemical exposure. 48 hours after plating, the culture medium was replaced with HepaRG Serum-Free Incudtion Media. Cells were exposed to each test chemical in duplicate and maintained in CO2 incubators for another 48 hours. Chemical plates were thawed to room temperature and 200x concentrations of treatment groups were prepared. 8-point conentration-reponse curves were made with the highest exposure at 100 uM, followed by half-log dilutions, all in 0.5% DMSO. Each test plate contained variouse controls, induction positive controls (1mM phenobarbital), cytotoxicity positive controls ([…] aflatoxin B1), vehicle controls (0.5% DMSO), and total lysis controls (0.5% DMSO). Cell morphology images were taken using an Essen IncuCyte FLR automated microscope, with six 96-well plates imaged in about 24 minutes. Images were captured and exported and JPEG files. Spent culture media was transfered to black-well plates for the LDH assay, and remaining media was sorted at -80 C for later use. Cells were treated with RLT buffer and frozen until shipped for gene expression analysis. Total RNA was isolated from the cell suspension in 75 uL of Buffer RLT (Qiagen, Germantown, MD 20874) by Quintiles/Expression Analysis (Durham, NC) using a custom isolation procedure. Total RNA from each plate well was transferred to a preamplification plate. Fluidigm's 96.96 Dynamic ArrayTM (Fluidigm, Amsterdam, the Netherlands) technology was used for gene expression analyses by quantitative reverse transcription polymerase chain reaction (qRT-PCR, performed by Quintiles/Expression Analysis, Durham, NC)89. Standard TaqManTM Assays (Applied Biosystems/ThermoFisher Scientific, Foster City, CA) were used to assess the expression of 93 genes selected based on their selectivity and sensitivity to important hepatic receptors known to be modulated by environmental chemicals; importance in human hepatocyte functionality; and hepatotoxicity. […]

| Compound | outcome | AC50 |
| --- | --- | --- |
| N#CN=C1SCCN1Cc1ccc(Cl)nc1 | inactive | – |
| N#Cc1c(Cl)cccc1Cl | inactive | – |
| CC(C)C1(C)N=C(c2ncccc2C(=O)O)NC1=O (stereo not given) | inactive | – |
| COP(=S)(OC)Oc1ccc([N+](=O)[O-])c(C)c1 | inactive | – |
| Cc1cc(C)nc(Nc2ccccc2)n1 | inactive | – |
| COCc1cnc(C2=NC(C)(C(C)C)C(=O)N2)c(C(=O)O)c1 (stereo not given) | inactive | – |
| CC1(C)C(C=C(Cl)Cl)C1C(=O)OC(C#N)c1cccc(Oc2ccccc2)c1 (stereo not given) | inactive | – |
| CCCCOCN(C(=O)CCl)c1c(CC)cccc1CC | inactive | – |
| CCSC(=O)N1CCCCCC1 | inactive | – |
| CCOP(=O)(OCC)Oc1nc(Cl)c(Cl)cc1Cl | inactive | – |
| CCOc1cc(C(C)(C)C)ccc1C1COC(c2c(F)cccc2F)=N1 (stereo not given) | inactive | – |
| Clc1cccc(C(Cl)(Cl)Cl)n1 | – | 89.4 µM (active) |
| CN/C(=N\[N+](=O)[O-])NCc1cnc(Cl)s1 | inactive | – |
| CCNC(=O)NC(=O)C(C#N)=NOC | – | 0.361 µM (active) |
| CCCC(=NOCC)C1=C(O)CC(CC(C)SCC)CC1=O (stereo not given) | inactive | – |
| CS(=O)(=O)c1cc(C(F)(F)F)ccc1C(=O)c1cnoc1C1CC1 | inactive | – |
| CCN(CC)C(=O)C(C)Oc1cccc2ccccc12 (stereo not given) | inactive | – |
| CC(C)=CC1C(C(=O)OCc2coc(Cc3ccccc3)c2)C1(C)C (stereo not given) | inactive | – |
| CSC(=O)c1c(C(F)F)nc(C(F)(F)F)c(C(=O)SC)c1CC(C)C | inactive | – |
| C=C(C)CN(CC)c1c([N+](=O)[O-])cc(C(F)(F)F)cc1[N+](=O)[O-] | inactive | – |

| Compound | outcome | AC50 |
| --- | --- | --- |
| COc1cc(OC)nc(NC(=O)NS(=O)(=O)c2ncccc2OCC(F)(F)F)n1 | – | 50 µM (active) |
| COCC(=O)N(c1c(C)cccc1C)C(C)C(=O)OC (stereo not given) | inactive | – |
| COc1cc(Cl)c(OC)cc1Cl | inactive | – |
| COCC(C)N(C(=O)CCl)c1c(C)csc1C (stereo not given) | inactive | – |
| CC(C)(C)C(=O)C(Oc1ccc(Cl)cc1)n1cncn1 (stereo not given) | inactive | – |
| CC(C)N1C(=O)N(c2ccccc2)CSC1=NC(C)(C)C | – | 81.2 µM (active) |
| CC(C)NC(=O)N1CC(=O)N(c2cc(Cl)cc(Cl)c2)C1=O | inactive | – |
| O=P(O)(O)CCCl | inactive | – |
| CCN(CC)c1nc(C)cc(OP(=S)(OC)OC)n1 | inactive | – |
| CC1(C)CON(Cc2ccccc2Cl)C1=O | inactive | – |
| CC1(C)CCC(=Cc2ccc(Cl)cc2)C1(O)Cn1cncn1 (stereo not given) | inactive | – |
| COP(=S)(OC)SCn1nnc2ccccc2c1=O | inactive | – |
| CCCN(CC)CC1COC2(CCC(C(C)(C)C)CC2)O1 (stereo not given) | inactive | – |
| O=c1n(Cl)c(=O)n(Cl)c(=O)n1Cl | inactive | – |
| Cc1c(COC(=O)[C@@H]2[C@H](/C=C(\Cl)C(F)(F)F)C2(C)C)cccc1-c1ccccc1 | inactive | – |
| Clc1nc(Cl)nc(Nc2ccccc2Cl)n1 | inactive | – |
| CCC(C)n1c(=O)[nH]c(C)c(Br)c1=O (stereo not given) | inactive | – |
| CCCCC(C#N)(Cn1cncn1)c1ccc(Cl)cc1 (stereo not given) | inactive | – |
| COC(=O)c1c(C(F)F)nc(C(F)(F)F)c(C2=NCCS2)c1CC(C)C | – | 0.0299 µM (active) |
| CC(C)N1C(=O)c2ccccc2NS1(=O)=O | inactive | – |
